Experiment [1] in a line: rapamycin-like changes in RPL19A-GFP expression – cell-based, S. cerevisiae, multiplex flow cytometry, primary screen (AID 1862; in the data active = percent of DMSO control GFP below about 86%;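 also: lower values mimic rapamycin by blocking the RPL19A rise seen in DMSO cells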). The note with it: S. cerevisiae RPL19A-GFP strain, flow cytometry fluorescence, 3 h; at 10 µM; stronger effect = lower value. (In general: In flow cytometry, cells or beads pass a laser one at a time.)
The nature of experiment [2]: TOR pathway GLN3 branch reporter MEP2-GFP changes – S. cerevisiae, multiplex flow cytometry, primary screen (AID 1867;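 active = GFP response, as percent of the DMSO control, above the screen-wide mean plus 3 SD, about 139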;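 also: median GFP channel fluorescence of barcode-gated MEP2-GFP cells measured by flow cytometry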). To be noted: S. cerevisiae MEP2-GFP strain, 3 h, at 10 µM, stronger effect = higher value, 100% means same as DMSO wells.
Experiment [3] is described as follows: TOR pathway RTG branch CIT2 reporter changes – S. cerevisiae, GFP fusion, multiplex flow cytometry, primary screen (AID 1870;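 active = percent response above a set limit, the screen-wide mean plus 3 SD, cut at about 130% in these data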;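 also: barcoded CIT2-GFP strain pooled with four other GFP strains with rapamycin as positive control; median GFP fluorescence per well over plate mean of DMSO wells so 100% = DMSO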). The note with it: S. cerevisiae CIT2-GFP expression, 3 h, at 10 µM, stronger effect = higher value.
The nature of experiment [4]: TOR pathway LAP4-GFP level changes – S. cerevisiae, multiplex flow cytometry, primary screen (AID 1873). To be noted: S. cerevisiae LAP4-GFP expression, 3 h, at 10 µM, stronger effect = higher value.
A short description of experiment [5]: yeast AGP1-GFP level changes, GLN3 branch – cell-based, multiplex flow cytometry, S. cerevisiae, primary screen (AID 1887;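 active = GFP signal above the screen-wide mean plus 3 SD, that is over about 124.5% of the solvent control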;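 also: AGP1-GFP fusion strain of S. cerevisiae within a five-strain barcoded multiplex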). The note with it: 3 h, at 10 µM, stronger effect = higher value.
The nature of experiment [6]: reduced mouse 2C T cell binding to pMHC/ICAM-1 vesicles – MLPCN validation set, flow cytometry, LFA-1/ICAM-1 modulator project, pilot screen (AID 2523;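 active = response below a set limit, under 55% cells CD8-positive and vesicle-bound, and CD8 cells' 90th-percentile brightness under 279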;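 as to vesicle binding response: mean PE anti-B7-1 fluorescence of CD8+ cells relative to row control; 100% = QL9-loaded vesicles with DMSO vehicle in the same plate row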). To be noted: 2C mouse CD8+ T cells, at 7 µM, stronger effect = lower value; double positive events: measured here: CD8+/vesicle+ event percentage.
In experiment [7] the target is Integrin beta-1 (Homo sapiens) + Integrin alpha-4 (Homo sapiens) (UniProt P13612+P05556). As to the kind of experiment: alpha4beta1 integrin LIBS antibody binding reduction – U937 cells, HUTS-21 mAb, flow cytometry, validation set, VLA-4 allosteric modulator project, pilot screen (AID 2674;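 active = inhibition above 50%, about 3 SD of the validation set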;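 also: antibody binding induced by the VLA-4 ligand LDV present at three times its Kd; 0% = LDV ligand with antibody and no compound and 100% = antibody without LDV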). To be noted: HUTS-21 LIBS mAb binding, at 6.7 µM, stronger effect = higher value, binding induced by LDV ligand.
Sequence of Integrin beta-1 (Homo sapiens) + Integrin alpha-4 (Homo sapiens) (P05556 whole entry, looked up): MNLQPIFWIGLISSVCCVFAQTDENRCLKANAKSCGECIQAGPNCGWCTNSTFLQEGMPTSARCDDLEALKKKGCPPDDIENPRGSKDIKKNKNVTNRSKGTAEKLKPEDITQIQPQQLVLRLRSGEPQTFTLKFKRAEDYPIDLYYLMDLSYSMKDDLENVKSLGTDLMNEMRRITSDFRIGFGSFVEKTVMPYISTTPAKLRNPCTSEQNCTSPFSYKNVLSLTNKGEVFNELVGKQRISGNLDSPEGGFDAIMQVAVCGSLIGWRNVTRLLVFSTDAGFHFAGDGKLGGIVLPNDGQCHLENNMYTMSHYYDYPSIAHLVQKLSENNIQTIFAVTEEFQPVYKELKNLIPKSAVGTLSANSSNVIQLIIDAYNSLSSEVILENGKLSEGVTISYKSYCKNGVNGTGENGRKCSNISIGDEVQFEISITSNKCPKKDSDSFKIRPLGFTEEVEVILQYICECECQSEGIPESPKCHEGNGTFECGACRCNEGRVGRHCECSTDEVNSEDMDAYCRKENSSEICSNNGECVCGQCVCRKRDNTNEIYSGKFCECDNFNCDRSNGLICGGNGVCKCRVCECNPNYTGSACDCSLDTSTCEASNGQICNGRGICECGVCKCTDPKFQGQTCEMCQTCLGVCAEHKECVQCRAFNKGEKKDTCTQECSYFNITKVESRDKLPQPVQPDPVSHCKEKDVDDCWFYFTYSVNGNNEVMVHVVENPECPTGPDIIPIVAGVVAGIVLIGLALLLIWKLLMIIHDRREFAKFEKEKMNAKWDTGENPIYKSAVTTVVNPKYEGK
Sequence of Integrin beta-1 (Homo sapiens) + Integrin alpha-4 (Homo sapiens) (P13612 whole entry, looked up): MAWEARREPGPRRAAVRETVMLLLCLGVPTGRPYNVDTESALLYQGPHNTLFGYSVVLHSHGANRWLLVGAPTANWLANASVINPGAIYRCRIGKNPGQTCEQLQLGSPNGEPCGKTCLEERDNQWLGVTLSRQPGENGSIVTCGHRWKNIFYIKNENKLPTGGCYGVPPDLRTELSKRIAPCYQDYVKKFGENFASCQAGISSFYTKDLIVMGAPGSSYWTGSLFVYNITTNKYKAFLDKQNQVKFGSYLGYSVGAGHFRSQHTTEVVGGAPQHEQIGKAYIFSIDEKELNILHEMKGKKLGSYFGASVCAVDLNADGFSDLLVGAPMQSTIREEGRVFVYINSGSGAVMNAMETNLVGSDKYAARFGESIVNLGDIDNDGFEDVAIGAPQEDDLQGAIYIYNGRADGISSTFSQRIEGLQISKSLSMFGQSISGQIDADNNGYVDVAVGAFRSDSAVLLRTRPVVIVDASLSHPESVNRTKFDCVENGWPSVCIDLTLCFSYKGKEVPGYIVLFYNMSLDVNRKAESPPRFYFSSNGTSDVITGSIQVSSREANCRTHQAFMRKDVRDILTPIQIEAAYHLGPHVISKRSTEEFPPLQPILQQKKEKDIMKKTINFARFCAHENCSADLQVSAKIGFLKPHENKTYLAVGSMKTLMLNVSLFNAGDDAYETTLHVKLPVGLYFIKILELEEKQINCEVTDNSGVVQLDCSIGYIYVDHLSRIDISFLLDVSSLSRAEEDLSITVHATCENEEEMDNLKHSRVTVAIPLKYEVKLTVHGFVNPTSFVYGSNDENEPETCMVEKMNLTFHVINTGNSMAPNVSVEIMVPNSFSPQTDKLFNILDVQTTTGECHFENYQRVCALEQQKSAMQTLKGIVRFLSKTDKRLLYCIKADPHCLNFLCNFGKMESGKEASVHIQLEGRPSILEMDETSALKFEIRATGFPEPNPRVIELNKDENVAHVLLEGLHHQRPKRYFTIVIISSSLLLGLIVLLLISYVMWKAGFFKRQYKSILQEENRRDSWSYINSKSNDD

Experiment [8] in a line: calorie-restriction mimetic ROS inhibitors, yeast – validation compound set, pilot screen (AID 2706;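 active = superoxide response below 65% of plate, a cut near 3 SD across the whole screen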;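 also: yeast exposed to compound for one week at 30 degrees C before staining; 100% = mean of all compound wells on the same plate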). To be noted: S. cerevisiae aging, superoxide DHE fluorescence; at 10 µM; stronger effect = lower value.
The target of experiment [9] is Beta-adrenergic receptor kinase 1 (Homo sapiens) (UniProt P25098). Kind of experiment: GRK2 binders displacing RNA aptamer, biochemical, validation, human GRK2, bead flow cytometry (AID 488806;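 active = aptamer binding inhibition above 30%, about 3 SD of noise from non-fluorescent compounds; inactive = inhibition at or below 30%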). The note with it: bead-bound GRK2, FAM-aptamer displacement, at 10 µM, stronger effect = higher value.
Sequence of Beta-adrenergic receptor kinase 1 (Homo sapiens) (P25098 whole entry, looked up): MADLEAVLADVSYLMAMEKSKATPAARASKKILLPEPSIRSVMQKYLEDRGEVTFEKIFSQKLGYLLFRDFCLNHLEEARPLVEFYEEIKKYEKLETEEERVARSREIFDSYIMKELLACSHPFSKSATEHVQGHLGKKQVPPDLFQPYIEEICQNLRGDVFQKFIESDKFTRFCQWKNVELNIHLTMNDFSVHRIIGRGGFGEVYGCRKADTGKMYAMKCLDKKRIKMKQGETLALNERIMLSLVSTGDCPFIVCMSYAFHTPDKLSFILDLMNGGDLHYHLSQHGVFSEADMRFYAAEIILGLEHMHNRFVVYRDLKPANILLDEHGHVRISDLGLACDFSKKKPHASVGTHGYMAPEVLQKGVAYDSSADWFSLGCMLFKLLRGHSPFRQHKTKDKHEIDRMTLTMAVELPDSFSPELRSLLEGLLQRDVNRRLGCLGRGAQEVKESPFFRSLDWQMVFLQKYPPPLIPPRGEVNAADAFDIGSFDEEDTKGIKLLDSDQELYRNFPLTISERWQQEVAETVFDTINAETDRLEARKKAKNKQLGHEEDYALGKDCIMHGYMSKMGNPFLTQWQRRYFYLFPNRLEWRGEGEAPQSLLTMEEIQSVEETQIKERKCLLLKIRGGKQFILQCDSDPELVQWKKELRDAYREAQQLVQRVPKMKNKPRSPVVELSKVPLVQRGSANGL
For experiment [10], the target named is Beta-2 adrenergic receptor (Homo sapiens) (UniProt P07550). Kind of experiment: agonist-induced loss of surface beta2AR – cell-based, FAP fluorogen, flow cytometry, validation set, pilot screen (AID 504459;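 active = percent response above 42, roughly 3 SD of non-fluorescent test compounds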;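 also: agonist-driven loss of surface beta2AR via internalization measured by FAP dye flow cytometry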). To be noted: Am2.2-beta2AR cells, at 10 µM, stronger effect = higher value.
Sequence of Beta-2 adrenergic receptor (Homo sapiens) (P07550 whole entry, looked up): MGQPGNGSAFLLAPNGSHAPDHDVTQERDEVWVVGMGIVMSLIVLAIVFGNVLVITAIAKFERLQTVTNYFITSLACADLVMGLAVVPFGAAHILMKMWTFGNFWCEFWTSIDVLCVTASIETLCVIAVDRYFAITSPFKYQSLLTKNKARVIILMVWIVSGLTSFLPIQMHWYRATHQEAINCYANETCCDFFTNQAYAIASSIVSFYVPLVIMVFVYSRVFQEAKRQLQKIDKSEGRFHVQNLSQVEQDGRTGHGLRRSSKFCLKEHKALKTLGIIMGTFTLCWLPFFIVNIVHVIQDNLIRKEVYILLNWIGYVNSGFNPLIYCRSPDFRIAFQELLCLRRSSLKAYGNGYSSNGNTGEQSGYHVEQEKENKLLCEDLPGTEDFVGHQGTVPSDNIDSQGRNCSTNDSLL
Experiment [11] addresses AP-2 complex subunit beta (Homo sapiens) (UniProt P63010). As to the kind of experiment: beta-arrestin/AP2 interaction blockers – biochemical, validation set, GST-AP2 beads, flow cytometry, pilot screen (AID 504541;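 active = inhibition above 54%, about 3 SD of non-fluorescent compounds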;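 also: AP2 carries R879A mutation and is captured from E. coli lysate; bead-bound FITC arrestin peptide fluorescence measuring arrestin peptide binding to AP2; 0% = DMSO wells and 100% = excess unlabeled arrestin peptide control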). To be noted: FITC arrestin peptide, at 10 µM, stronger effect = higher value, AP2 beta2 appendage fragment, R879A mutant.
Experiment [12] can be described thus: cytosolic pH regulators acting via V-ATPase – S. cerevisiae, pHLuorin, HTS validation (AID 504600; in the data active = response above about 15%;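 also: plate controls were DMSO for no effect and reference compound for full effect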). The note with it: V-ATPase proton transport, at 10 µM, stronger effect = higher value.
Experiment [13] relates to anti-desmoglein-3 scFv antibody binding to human DSG3. As to the kind of experiment: blockers of pathogenic pemphigus antibody–desmoglein-3 binding – biochemical, validation compound set, bead-based, flow cytometry, pilot screen (AID 588368;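 active = binding below the plate cutoff, the plate median minus 3 SD, with a reading above zero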;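 also: signal is the median channel fluorescence of bead-bound GFP antibody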). To be noted: Protein G beads, DSG3-Fc, scFv-GFP binding, at 10 µM, stronger effect = lower value.
A short description of experiment [14]: Nile Red efflux blockade in pump-expressing yeast – validation compound set, multiplex, phenotypic, pilot screen (AID 588506;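 active = efflux inhibition above 0.42, the validation set average plus 4 SD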;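 also: Nile Red retained in cells so higher fluorescence means more efflux inhibition; 0 = negative control wells and 1 = enniatin B 25 µM full block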). To be noted: S. cerevisiae pump-expressing triplex, Nile Red efflux flow cytometry; at 10 µM; stronger effect = higher value; the pumps come from Candida albicans.
For experiment [15], the target named is ATP-binding cassette sub-family B member 6 (Homo sapiens) (UniProt Q9NP58). As to the kind of experiment: blockers of ABCB6-driven porphyrin uptake – K562-ABCB6 cells, flow cytometry, validation set, pilot screen (AID 588550;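 active = inhibition above the screen-wide mean plus 3 SD, about 51%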;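 also: 0% = DMSO wells and 100% = benzethonium chloride 70 µM positive control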). To be noted: K562-ABCB6 porphyrin accumulation, 1 h, at 10 µM, stronger effect = higher value.
Sequence of ATP-binding cassette sub-family B member 6 (Homo sapiens) (Q9NP58 whole entry, looked up): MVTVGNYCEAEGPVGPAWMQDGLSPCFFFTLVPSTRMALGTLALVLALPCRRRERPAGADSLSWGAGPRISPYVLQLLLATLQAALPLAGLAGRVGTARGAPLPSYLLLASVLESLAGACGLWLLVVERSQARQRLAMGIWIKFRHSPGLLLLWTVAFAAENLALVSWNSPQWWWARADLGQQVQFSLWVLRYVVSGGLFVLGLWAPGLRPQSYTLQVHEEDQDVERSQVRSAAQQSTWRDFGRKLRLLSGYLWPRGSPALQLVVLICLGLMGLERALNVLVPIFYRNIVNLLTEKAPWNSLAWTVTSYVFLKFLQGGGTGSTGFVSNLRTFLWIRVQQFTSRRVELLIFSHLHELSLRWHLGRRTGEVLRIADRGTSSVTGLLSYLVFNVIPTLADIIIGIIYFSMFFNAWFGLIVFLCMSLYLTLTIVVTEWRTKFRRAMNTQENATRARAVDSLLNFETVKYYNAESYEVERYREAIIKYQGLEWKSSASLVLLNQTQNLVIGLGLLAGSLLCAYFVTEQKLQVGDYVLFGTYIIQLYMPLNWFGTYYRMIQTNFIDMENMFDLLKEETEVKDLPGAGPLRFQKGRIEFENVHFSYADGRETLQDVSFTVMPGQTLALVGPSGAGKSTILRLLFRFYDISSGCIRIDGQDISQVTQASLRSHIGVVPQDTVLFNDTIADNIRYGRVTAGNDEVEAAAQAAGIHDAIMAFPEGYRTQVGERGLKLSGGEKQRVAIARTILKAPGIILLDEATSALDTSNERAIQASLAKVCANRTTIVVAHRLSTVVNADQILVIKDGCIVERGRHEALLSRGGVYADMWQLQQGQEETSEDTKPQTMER
Experiment [16] in a line: AML differentiation inducers, ER-HoxA9 marrow cells – cell-based, GFP/MAC1 double positive, flow cytometry, validation set, primary screen (AID 588685;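 active = differentiation response of at least 50%, scaled between solvent and reference control, from cells with both markers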;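 also: compound exposure lasts four days before antibody staining and flow analysis; 0% = DMSO wells and 100% = 5 µM fulvestrant positive control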). The note with it: stronger effect = higher value, normalized: vehicle 0, fulvestrant 100.

Molecules are shown by their SMILES. Inconclusive results are not listed. Activity calls are given as the source filed them.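 The calls were made as follows, unless noted: active = GFP signal, as percent of the solvent control, above the screen mean plus 3 SD, about 149; inconclusive = no reading because the compound's own fluorescence upset strain identification; inactive = the rest.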

One may read the inhibition as the drop in the measured response relative to a control, in per cent.

Sequence of AP-2 complex subunit beta (Homo sapiens) (P63010 whole entry, looked up, the tested form may be a part, one chain of several): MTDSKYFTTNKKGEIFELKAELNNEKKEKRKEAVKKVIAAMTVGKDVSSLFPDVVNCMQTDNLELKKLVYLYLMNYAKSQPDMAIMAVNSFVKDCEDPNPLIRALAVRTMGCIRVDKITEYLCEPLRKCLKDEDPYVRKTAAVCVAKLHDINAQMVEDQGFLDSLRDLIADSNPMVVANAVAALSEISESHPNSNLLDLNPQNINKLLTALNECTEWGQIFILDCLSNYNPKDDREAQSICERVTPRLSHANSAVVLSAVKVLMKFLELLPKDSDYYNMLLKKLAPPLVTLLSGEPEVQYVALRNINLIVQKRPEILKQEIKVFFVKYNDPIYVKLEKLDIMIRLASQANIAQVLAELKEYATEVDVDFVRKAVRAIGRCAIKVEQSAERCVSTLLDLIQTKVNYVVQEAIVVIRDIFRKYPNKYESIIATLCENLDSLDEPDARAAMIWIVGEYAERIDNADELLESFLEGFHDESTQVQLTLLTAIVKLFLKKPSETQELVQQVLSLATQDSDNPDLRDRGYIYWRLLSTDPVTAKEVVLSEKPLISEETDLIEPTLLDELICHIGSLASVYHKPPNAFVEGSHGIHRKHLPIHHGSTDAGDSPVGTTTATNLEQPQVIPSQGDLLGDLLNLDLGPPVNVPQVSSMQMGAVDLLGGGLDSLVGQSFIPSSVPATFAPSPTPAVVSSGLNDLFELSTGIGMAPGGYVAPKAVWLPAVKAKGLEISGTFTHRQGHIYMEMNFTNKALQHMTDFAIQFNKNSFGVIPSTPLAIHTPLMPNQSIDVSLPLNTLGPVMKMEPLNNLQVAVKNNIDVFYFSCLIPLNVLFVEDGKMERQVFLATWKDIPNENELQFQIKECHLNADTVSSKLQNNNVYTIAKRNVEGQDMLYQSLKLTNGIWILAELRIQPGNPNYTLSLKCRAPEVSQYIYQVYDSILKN

Consider `COC(=O)c1sccc1NC(=O)Nc1ccccc1F`, for which the percent of DMSO control GFP in experiment [1] was 100% (inactive). For the same molecule, the GFP response vs DMSO in experiment [2] is 103% (inactive); in experiment [4] it was 88.2% (inactive). The percent response of DMSO control in [3] was 105% (inactive). Besides, the GFP response, % of DMSO in experiment [5] is 101% (inactive). In experiment [6], this molecule returned a double positive events of 69.3%. For the same molecule, in experiment [6], the vesicle binding response was 197% (inactive). Besides, the results for the inhibition in experiment [7], in experiment [11] and in experiment [15] were 5.61% (inactive), -3.3% (inactive) and 23% (inactive), respectively. The superoxide response (% of plate) in [8] was 93.7% (inactive). Further, the aptamer binding inhibition in experiment [9] was -3% (inactive). The response was 2% (inactive) in experiment [10] and -6.01% (inactive) in [12]. In addition, the binding (% of control) in [13] is 103% (inactive). Moreover, the efflux inhibition (fraction of control) in experiment [14] was -0.28 (inactive). Moreover, the differentiation response in experiment [16] was 7.13% (inactive).
With `CO[C@@]1(NC(=O)Cc2cccs2)C(=O)N2C(C(=O)O)=C(COC(N)=O)CS[C@@H]21`, in [1], the percent of DMSO control GFP was 91.5% (inactive). Moreover, the results for the GFP response vs DMSO in experiment [2] and in experiment [4] were 130% (inactive) and 83.6% (inactive), respectively. The percent response of DMSO control in experiment [3] was 111% (inactive). The GFP response, % of DMSO in [5] was 119% (inactive). The molecule further gave a double positive events in [6] of 64.1%. Besides, the vesicle binding response in experiment [6] was 191% (inactive). The inhibition is -18.8% (inactive) in experiment [7], 1.97% (inactive) in experiment [11] and 14% (inactive) in experiment [15]. In experiment [8], the superoxide response (% of plate) was 112% (inactive). Further, the aptamer binding inhibition in experiment [9] is 9% (inactive). In addition, the response is -3.96% (inactive) in experiment [10] and -0.45% (inactive) in [12]. Moreover, in [13], the binding (% of control) is 93.6% (inactive). In experiment [14], the efflux inhibition (fraction of control) is 0.16 (inactive). Further, the differentiation response in experiment [16] is -7.37% (inactive).
Regarding `O=C(O)C1Cc2ccccc2CN1S(=O)(=O)c1ccccc1` (stereo not given), the percent of DMSO control GFP in experiment [1] is 98.8% (inactive). Moreover, the figures for the GFP response vs DMSO in [2] and in experiment [4] were 104% (inactive) and 118% (inactive), respectively. Also, the percent response of DMSO control in experiment [3] was 92.9% (inactive). In addition, the GFP response, % of DMSO in experiment [5] is 96.8% (inactive). Moreover, the double positive events in experiment [6] came out at 60.9%. Besides, the vesicle binding response in experiment [6] is 186% (inactive). In addition, the inhibition is -12.7% (inactive) in [7], 1.65% (inactive) in [11] and 9% (inactive) in experiment [15]. Besides, in experiment [8], the superoxide response (% of plate) is 107% (inactive). Moreover, in experiment [9], the aptamer binding inhibition is 4% (inactive). Further, the figures for the response in experiment [10] and in [12] were -23.4% (inactive) and 1.38% (inactive), respectively. In addition, the binding (% of control) in [13] was 104% (inactive). In addition, in [14], the efflux inhibition (fraction of control) is -0.17 (inactive). Moreover, the differentiation response in experiment [16] was 2.4% (inactive).
On to `Cn1c(=O)c2nc3ccccc3nc2n(C)c1=O`, for which the percent of DMSO control GFP in [1] is 94.6% (inactive). The GFP response vs DMSO is 103% (inactive) in [2] and 112% (inactive) in experiment [4]. Moreover, the percent response of DMSO control in experiment [3] is 93.9% (inactive). Further, the GFP response, % of DMSO in experiment [5] is 94.3% (inactive). This molecule gave a double positive events in [6] of 61.5%. The vesicle binding response in [6] was 198% (inactive). The figures for the inhibition in experiment [7], in experiment [11] and in experiment [15] were 2.3% (inactive), -11.6% (inactive) and 2% (inactive), respectively. Further, in [8], the superoxide response (% of plate) is 99.2% (inactive). The aptamer binding inhibition in experiment [9] was 0% (inactive). The response in experiment [10] was -7.58% (inactive); in experiment [12], 2.81% (inactive). Moreover, in experiment [13], the binding (% of control) is 101% (inactive). Further, in experiment [14], the efflux inhibition (fraction of control) is -0.1 (inactive). For the same molecule, the differentiation response in experiment [16] was -12% (inactive).
In the case of `CCOC(=O)c1ccc(N2C(=O)C(CC(=O)NC)N(CCc3ccc(OC)c(OC)c3)C2=S)cc1` (stereo not given), the percent of DMSO control GFP in experiment [1] is 103% (inactive). Also, the GFP response vs DMSO in [2] was 99.9% (inactive); in experiment [4], 104% (inactive). In experiment [3], the percent response of DMSO control is 101% (inactive). Further, the GFP response, % of DMSO in [5] was 98.8% (inactive). The molecule also showed a double positive events in experiment [6] of 59.4%. In experiment [6], the vesicle binding response was 248% (inactive). Moreover, the inhibition in experiment [7] is 6.85% (inactive); in experiment [11], -11.1% (inactive); in experiment [15], 4% (inactive). In experiment [8], the superoxide response (% of plate) is 113% (inactive). The aptamer binding inhibition in experiment [9] is 5% (inactive). Further, the response is 5.49% (inactive) in [10] and 0.17% (inactive) in experiment [12]. For the same molecule, in experiment [13], the binding (% of control) is 103% (inactive). The efflux inhibition (fraction of control) in experiment [14] is 0.26 (inactive). For the same molecule, the differentiation response in experiment [16] is -1.12% (inactive).

For the origin of these results see PubChem BioAssay.
